In the library only some 3.3% were active in any assay of this set; here they are far more common.
PfGluPho inh – PfG6PD enzyme inhibitors, primary screen, biochemical, fluorescence intensity, uHTS; PfGluPho enzyme, NADPH resazurin-diaphorase fluorescence; inhibition, % at 20 µM; 0.78% of 350,000 active; AID 504690, 2011;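 active = inhibition reaching at least a set limit at 20 µM in the primary screen, cut at about 59% in these data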
MBD2 DNA inh – inhibitors of MBD2 binding to methylated DNA, primary screen, biochemical, TR-FRET, DNA-binding domain, human; Methyl-CpG-binding domain protein 2 (Homo sapiens), Q9UBB5; MBD2 binding to methylated oligonucleotide; inhibition, % at 4.4 µM; 0.31% of 370,000 active; AID 686964, 2013; in the data active = inhibition above about 13%
Target sequence (Q9UBB5 whole entry, looked up, the tested form may be a part): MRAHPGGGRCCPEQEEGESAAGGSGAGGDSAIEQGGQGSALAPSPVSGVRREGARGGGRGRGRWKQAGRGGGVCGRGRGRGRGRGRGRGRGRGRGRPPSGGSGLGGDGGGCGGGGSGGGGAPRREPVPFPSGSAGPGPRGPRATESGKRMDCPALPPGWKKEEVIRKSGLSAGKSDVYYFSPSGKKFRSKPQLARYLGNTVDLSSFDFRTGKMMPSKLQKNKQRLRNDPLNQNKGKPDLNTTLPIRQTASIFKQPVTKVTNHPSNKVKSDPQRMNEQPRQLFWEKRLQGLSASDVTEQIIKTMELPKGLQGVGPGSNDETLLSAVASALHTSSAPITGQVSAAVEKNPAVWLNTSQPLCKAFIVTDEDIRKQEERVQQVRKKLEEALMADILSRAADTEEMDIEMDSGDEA
PRMT1 FP inh – PRMT1 methyltransferase inhibitors, primary screen, biochemical, fluorescence polarization | inhibition, % at 2.79 µM | recombinant PRMT1, activity-based probe fluorescence polarization | AID 652257, 2013 | Protein arginine N-methyltransferase 1 (Homo sapiens), Q99873 | 1.3% of 370,000 active;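 active = inhibition above about 21% made by adding two undisclosed values, limit read from the data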
PfM18AAP inh – PfM18AAP inhibitors, malaria aminopeptidase, primary screen, biochemical, QFRET, recombinant enzyme. M18 aspartyl aminopeptidase (Plasmodium falciparum 3D7). H-Glu-NHMec fluorogenic cleavage. inhibition, % at 7.35 µM. 1.2% of 290,000 active;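 active = inhibition above the campaign mean inhibition over all tested compounds plus 3 SD, cut at about 28% in these data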
UHRF1 MBD2 ctr – UHRF1 methylated DNA binding inhibitors, primary screen, counter-screen for MBD2 inhibitor project, biochemical, TR-FRET, human UHRF1, single concentration; UHRF1 binding to methylated oligo; inhibition, % at 4.4 µM; 0.75% of 370,000 active;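 also: UHRF1 SRA domain binding a hemimethylated CpG hairpin DNA probe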
UHRF1 ctr MBD2 – UHRF1 methylated DNA binding inhibitors, counter-screen for MBD2 inhibitor project, biochemical, TR-FRET, human UHRF1. shares compounds with MBD2 DNA inh. UHRF1 binding to methylated oligonucleotide. inhibition, % at 4.4 µM. 25% of 1,000 active. AID 720530, 2013;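 also: UHRF1 SRA domain binding a labeled hemimethylated CpG hairpin DNA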
MBD2 DBD conf – inhibitors of MBD2 binding to methylated DNA, confirmation, biochemical, TR-FRET, DNA-binding domain, human | shares compounds with MBD2 DNA inh | TR-FRET MBD2-DBD binding to methylated oligonucleotide | inhibition, % at 4.4 µM | 26% of 1,000 active; in the data active = inhibition above about 14%
Each line names hits and unclear results; the compound was inactive in the other large screens (follow-up assays come after a bar, where shown). Rule as the data show it, unless noted: active = inhibition above about 21%; inactive = the rest.

Cc1ccc2nc(Cl)c3cc(C(=O)NCCCN4CCCC4)sc3c2c1	MBD2 DNA inh 15 | UHRF1 ctr MBD2 inactive | MBD2 DBD conf 16
O=C(O)c1ccc(NC(=S)NC(=O)C(c2ccccc2)c2ccccc2)cc1	none
COc1cccc2c1-c1c(O)cccc1C2=O	none
Cc1ccc(CNC(=O)c2ccc(CS(=O)(=O)c3ccccc3C)o2)cc1	MBD2 DNA inh 33.5 | UHRF1 ctr MBD2 inactive | MBD2 DBD conf inactive
COC(=O)C1CCN(C(=O)c2cc(-c3ccco3)nc3ccccc23)CC1	MBD2 DNA inh 22, PRMT1 FP inh 22, UHRF1 MBD2 ctr 40 (no result: PfM18AAP inh) | UHRF1 ctr MBD2 30 | MBD2 DBD conf 22
CC1(C)CC(=O)C=C(c2ccccc2-c2cccc(C(N)=O)c2)C1=O	none (no result: PfGluPho inh, PfM18AAP inh)
O=C(Oc1ccc2c(c1)OCO2)c1cc2c(s1)CCC2	MBD2 DNA inh 25, UHRF1 MBD2 ctr 35 | UHRF1 ctr MBD2 36 | MBD2 DBD conf 28
CC1(C(=O)Nc2ccc3c(c2)OCO3)CCN1C(=O)CCC1CCCC1 (stereo not drawn)	MBD2 DNA inh 19.7 (no result: PfGluPho inh, PfM18AAP inh) | UHRF1 ctr MBD2 inactive | MBD2 DBD conf inactive
O=C1CCCC2=C1C(c1ccco1)Nc1ccc3ccccc3c12 (stereo not drawn)	MBD2 DNA inh 22, PRMT1 FP inh 44, UHRF1 MBD2 ctr 50 | UHRF1 ctr MBD2 48 | MBD2 DBD conf 21
O=C(O)c1cccc(NC(=S)NC(=O)C(c2ccccc2)c2ccccc2)c1	MBD2 DNA inh 14.4 | UHRF1 ctr MBD2 inactive | MBD2 DBD conf inactive
Cc1ccc(NC(=O)CN(C)CC(=O)Nc2c(C)cccc2C)c(Br)c1	MBD2 DNA inh 37.7 | UHRF1 ctr MBD2 inactive | MBD2 DBD conf inactive
CC(=O)c1cccc(OCC(=O)N(C)CC(=O)NCc2ccco2)c1	MBD2 DNA inh 22, UHRF1 MBD2 ctr 49 (no result: PfM18AAP inh) | UHRF1 ctr MBD2 43 | MBD2 DBD conf 18
COc1ccc(S(=O)(=O)N2N=C(c3ccc(NS(C)(=O)=O)cc3)CC2c2ccco2)cc1 (stereo not drawn)	none
CCOc1ccc(C(=O)N/N=C/c2ccc(-c3ccc(S(=O)(=O)Nc4ncccn4)cc3)o2)cc1	none
O=C(NCC1COCCO1)C1CCN(S(=O)(=O)c2cccs2)CC1 (stereo not drawn)	none (no result: PfGluPho inh, PfM18AAP inh)
CCCCn1c(NS(=O)(=O)c2ccccc2)c(S(=O)(=O)c2ccc(C)cc2)c2nc3ccccc3nc21	MBD2 DNA inh 21.4 | UHRF1 ctr MBD2 inactive | MBD2 DBD conf 13.9
CCOC(=O)c1c(C)n(C)c2ccc(OC(=O)c3ccco3)cc12	none
NC(=O)C1=C[C@@H](c2csc3ccccc23)C[C@@H](OCCCCO)O1	MBD2 DNA inh 15 | UHRF1 ctr MBD2 inactive | MBD2 DBD conf inactive
CCc1cc(/C(Cc2csc(C)n2)=N/O)c(O)cc1O	MBD2 DNA inh 14 | UHRF1 ctr MBD2 inactive | MBD2 DBD conf inactive
O=C(Nc1ncc2c(n1)CC(c1cccc(Cl)c1)CC2=O)c1ccco1 (stereo not drawn)	MBD2 DNA inh 52.2, UHRF1 MBD2 ctr 85.8 | UHRF1 ctr MBD2 inactive | MBD2 DBD conf inactive
Cc1ccc(C)c(NC(=O)CN(C)C(=O)c2cccc(-n3cccc3)c2)c1	MBD2 DNA inh 22, UHRF1 MBD2 ctr 36 (no result: PfM18AAP inh) | UHRF1 ctr MBD2 43 | MBD2 DBD conf 33
CC1=CC(=Nc2c(C)n(C)n(-c3ccccc3)c2=O)C=CC1=O	none (no result: PfGluPho inh, MBD2 DNA inh, PRMT1 FP inh, UHRF1 MBD2 ctr)
COC(=O)[C@]12C[C@H](CC(=O)NCCC(C)C)C(=O)N(Cc3ccc(Cl)cc3Cl)C1=C[C@H](C(C)(C)C)O[C@@H]2C	none (no result: PfGluPho inh, PfM18AAP inh)
Cc1ccc(C(=O)N2CCN(C(=O)CN3CCOCC3)C2)cc1	MBD2 DNA inh 14 | UHRF1 ctr MBD2 inactive | MBD2 DBD conf inactive
COC(=O)[C@]12C[C@H](CC(=O)NCCCN3CCCC3=O)C(=O)N(Cc3ccc(Cl)cc3Cl)C1=C[C@H](C1CCCC1)O[C@@H]2C	MBD2 DNA inh 15 (no result: PfGluPho inh, PfM18AAP inh) | UHRF1 ctr MBD2 inactive | MBD2 DBD conf inactive
COC(=O)c1c(NC(=O)CCC(=O)O)sc(Cc2ccccc2)c1C	none
O=C(Nc1ccc2c(c1)OCO2)c1cccs1	MBD2 DNA inh 40.0 | UHRF1 ctr MBD2 inactive | MBD2 DBD conf inactive
CS(=O)(=O)Nc1cccc(NC(=O)c2ccc(-n3ccnc3)c3ccoc23)c1	MBD2 DNA inh 14 (no result: PfGluPho inh, PfM18AAP inh) | UHRF1 ctr MBD2 inactive | MBD2 DBD conf inactive
COc1ccc(CCNCC(O)COc2ccc(Cl)cc2)cc1OC (stereo not drawn)	none
O=C(CCCN1C(=O)/C(=C\c2cccs2)SC1=S)Nc1ccc(O)cc1C(=O)O	none
COc1cc2c(cc1OC)[N+]([O-])=C(c1ccccc1)C2=O	none (no result: PfGluPho inh, PfM18AAP inh)
O=C(NC(=Nc1nc2ccccc2o1)NC(=O)c1ccccc1)c1ccccc1	none
COc1ccccc1C=C1SC(=S)NC1=O	none (no result: PfM18AAP inh)
CC(C)CNc1ccc2c(c1)OC[C@H](C)NS2(=O)=O	MBD2 DNA inh 13.3, UHRF1 MBD2 ctr 20.7 (no result: PfGluPho inh, PfM18AAP inh) | UHRF1 ctr MBD2 inactive | MBD2 DBD conf inactive
CC(=O)Nc1ccc(NC(=O)C(C)OC(=O)C2(c3ccc(Cl)cc3)CCCC2)cc1 (stereo not drawn)	MBD2 DNA inh 19, UHRF1 MBD2 ctr 25 | UHRF1 ctr MBD2 inactive | MBD2 DBD conf inactive
O=C1CC(c2ccc(O)c(O)c2)Oc2c1ccc(O)c2O (stereo not drawn)	MBD2 DNA inh 35, PRMT1 FP inh 37, UHRF1 MBD2 ctr 64 (no result: PfM18AAP inh) | UHRF1 ctr MBD2 27 | MBD2 DBD conf inactive
COCc1ccc(C(=O)Nc2ccc(C(=O)O)cc2)o1	none
CCN(CC(=O)Nc1ccc2c(c1)OCCO2)CC(=O)Nc1ccc(C)c(S(=O)(=O)N(C)C)c1	MBD2 DNA inh 20 (no result: PfM18AAP inh) | UHRF1 ctr MBD2 inactive | MBD2 DBD conf inactive
Cc1c(Nc2c3ccccc3nc3ccccc23)c(=O)n(-c2ccccc2)n1C	MBD2 DNA inh 24 | UHRF1 ctr MBD2 inactive | MBD2 DBD conf inactive
CC(C)CC(=O)[C@@H](O)Cc1ccc(O)cc1	none (no result: PfGluPho inh, PfM18AAP inh)
O=C(NN=Cc1ccc(F)cc1)c1cccc(S(=O)(=O)N2CCCC2)c1	none (no result: PfM18AAP inh)
COC(=O)c1ccc2nc(C3CCCCC3)c(Cc3ccccc3C(F)(F)F)n2c1	none (no result: PfGluPho inh, PfM18AAP inh)
Fc1ccc2c(c1)c1n[nH]c(=S)nc1n2CCc1ccccc1	none
COc1ccc(CCNCC(O)COc2cccc(C(C)=O)c2)cc1OC (stereo not drawn)	MBD2 DNA inh 17.0, UHRF1 MBD2 ctr 25.0 | UHRF1 ctr MBD2 inactive | MBD2 DBD conf inactive
COc1ccc(-c2c(C#N)c(SCC(N)=O)nc3c2CCCC3)cc1	none
